Out of some 2,300 compounds screened, about 1,200 (52%) were called active. About 34% were inconclusive and are not listed. Calls follow the shape of the dose curve; as a rule, active = well fitted inhibition curve with a large enough effect; inconclusive = small, poorly fitted or top-dose-only effect, or effect the other way; inactive = no such curve, though single readings can be large or run the other way. So high a share suggests a set chosen from earlier hits. Some of the results follow.
experiment: Confirmation screen for delayed death inhibitors of the malarial parasite plastid, 48 hour incubation; also: nearly all actives have a fitted effect of over 65% in size; conditions: P. falciparum-infected erythrocytes, luciferase growth; series mostly up to 28.7 µM
How it was run: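 Single-generation (48 h, 37 C) exposure of integrated firefly luciferase-reporter P. falciparum in red cells, 0.1% parasitemia at 2% hematocrit, Albumax-supplemented RPMI. Falling luciferase signal marks parasite growth inhibition.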
Potency is read from the fitted curve at half-maximal effect.

Row | SMILES | Potency
1 | COC(=O)C(NC(=O)c1ccccc1C)(Nc1ncc(S(=O)(=O)c2ccc([N+](=O)[O-])cc2)s1)C(F)(F)F (stereo unspecified) | 7.94 µM (active)
2 | O=C(CSc1ccc(-c2cccnc2)nn1)Nc1ccccc1C(F)(F)F | inactive
3 | COc1cc(/C=C2\COC/C(=C\c3ccc(O)c(OC)c3)C2=O)ccc1O | 6.31 µM (active)
4 | CCOc1ccccc1N(CC(=O)Nc1ccc(S(=O)(=O)N2CCCC2)cc1)S(C)(=O)=O | 12.6 µM (active)
5 | Cc1ccc(NS(=O)(=O)c2ccc(-c3cnc(C4CC4)o3)cc2)c(C)c1 | 5.01 µM (active)
6 | CCCCN(C)C(=O)C1CCC(CNS(=O)(=O)c2ccc3c(c2)CC(C)N3C(=O)C2CC2)CC1 (stereo unspecified) | 12.6 µM (active)
7 | C=CCNC(=O)CSc1nc2sc3c(c2c(=O)n1CCCOC)CCC3 | 12.6 µM (active)
8 | COc1ccc([N+](=O)[O-])c(S(=O)(=O)c2ccccc2)n1 | inactive
9 | Nc1ccc(-c2c3ccc(=O)cc-3oc3cc(O)ccc23)c(C(=O)O)c1 | inactive
10 | O=S(=O)(c1ccc(Cl)c(Cl)c1)c1snnc1-c1ccccc1 | 12.6 µM (active)
11 | COc1ccc(C2CC(c3cccs3)=NN2C(=O)CSc2nnc(N)s2)cc1OC (stereo unspecified) | 14.1 µM (active)
12 | Cc1cc(C)n(Cc2ccc(C(=O)N/N=C/c3ccc(-c4ccc([N+](=O)[O-])cc4)o3)o2)n1 | 8.91 µM (active)
13 | Cc1ccc(NC(=O)c2nnn(CC(=O)Nc3ccc4c(c3)OCO4)c2N)cc1C | inactive
14 | COc1ccc(-c2nc(N3CCN(C)CC3)sc2-c2ccc(OC)cc2)cc1 | 15.8 µM (active)
15 | S=c1[nH]nc(-c2ccccn2)n1/N=C/c1ccc(-c2ccccc2Br)o1 | inactive
16 | N#Cc1ccc(Oc2ccc(-c3nc4ccccc4nc3-c3ccccc3)cc2)cc1C#N | 11.2 µM (active)
17 | O=C(Nc1ccncc1)c1ccc(Cl)c(S(=O)(=O)N2CCCC2)c1 | 11.2 µM (active)
18 | COc1ccc(NS(=O)(=O)c2cc(OCC(N)=O)c(C)cc2Cl)cc1 | 7.08 µM (active)
19 | O=C(NCc1ccccc1)c1c[nH]c2ccccc2c1=O | 14.1 µM (active)
20 | CCN(CC)CCNC(=O)c1ccc(NC(=O)c2ccccc2-c2ccc(C(F)(F)F)cc2)cc1 | 12.6 µM (active)
21 | CCc1cc(SC#N)ccc1N | 10 µM (active)
22 | CC(=O)Nc1ccc(OCc2cccc3ccccc23)cc1 | 12.6 µM (active)
23 | CCCCC1(c2ccc(F)cc2)NC(=O)N(CC(=O)N2CCN(C(=O)c3ccco3)CC2)C1=O (stereo unspecified) | 14.1 µM (active)

Row | SMILES | Potency
24 | Cc1cccc(N(C)C(=O)CN(C)S(=O)(=O)c2ccc3c(c2)c(=O)n(C)c(=O)n3C)c1 | 12.6 µM (active)
25 | COc1ccc(N2CCc3c(C)nc4c(OC)cc(OC)cc4c32)c(OC)c1 | 11.2 µM (active)
26 | O=C(NC1C=CS(=O)(=O)C1)c1sc2ccccc2c1Cl (stereo unspecified) | 6.31 µM (active)
27 | O=C(NCc1ccco1)c1cc2sccc2n1Cc1ccc(F)cc1 | 12.6 µM (active)
28 | COc1ccccc1Nc1nnc(SCC(=O)Nc2nc(-c3ccc(F)cc3)cs2)s1 | 11.2 µM (active)
29 | O=C(Nc1nnc(SCc2ccc(F)cc2)s1)c1ccccn1 | 3.55 µM (active)
30 | Cc1cc(C)cc(-n2c3nc4ccccc4nc3c3c(=O)n(Cc4ccco4)cnc32)c1 | 12.6 µM (active)
31 | COC(=O)c1cc(NC(=O)CN2CCc3cc4c(cc3C2)OCCCO4)cc(C(=O)OC)c1 | 12.6 µM (active)
32 | Cc1cc(C(=O)OC(C)C(=O)Nc2nc(-c3ccccc3)cs2)c(C)o1 (stereo unspecified) | inactive
33 | COc1ccc(/C=C2\N=C(SC)N(c3ccccc3OC)C2=O)cc1 | 14.1 µM (active)
34 | CSc1ccccc1OCc1cc(C(=O)N2C[C@H]3CC[C@H]2C3)no1 | inactive
35 | C=CCNC(=O)c1cnc2n(c1=O)CCS2 | inactive
36 | Cn1c(CCN2CCCC2)nc2cc(NS(=O)(=O)c3ccccc3)ccc21 | 3.55 µM (active)
37 | CC(C)(C)C1C/C(=C/c2ccccn2)C(=O)/C(=C/c2ccccn2)C1 (stereo unspecified) | 0.316 µM (active)
38 | CC(C)c1cc(NC(=O)CCl)on1 | 10 µM (active)
39 | Cc1cccc(-n2ncc3c2CCCC3NC(=O)C2=CC(=O)CC(C)(C)O2)c1C (stereo unspecified) | 15.8 µM (active)
40 | CO[C@@H]1[C@@H](OC2OC(C)C(OC3CC(C)(O)C(OC(=O)CC(C)C)C(C)O3)C(N(C)C)C2O)[C@@H](CC=O)C[C@@H](C)C(=O)/C=C\C2O[C@H]2C[C@@H](C)OC(=O)C[C@H]1OC(C)=O (stereo partly specified) | 7.08 µM (active)
41 | C#Cc1ccc(CN2CCN(CCCc3ccccc3)C(CCO)C2)cc1 (stereo unspecified) | 11.2 µM (active)
42 | C=CCN(CC=C)C(=O)C1CCN(S(=O)(=O)c2ccc(N3CCCC3=O)cc2)CC1 | 14.1 µM (active)
43 | CCc1ccc(/C=N/n2c(C)cc(C)c(C#N)c2=O)cc1 | 6.31 µM (active)
44 | COc1ccc(C)c2sc(NC(=O)CCS(=O)(=O)c3ccccc3)nc12 | inactive
45 | O=C(NC12CC3CC(CC(C3)C1)C2)c1ccc([N+](=O)[O-])o1 | 6.31 µM (active)
46 | CCCN1CCc2c(sc3nc(SCC)n(-c4ccc(OC)cc4)c(=O)c23)C1 | 1.26 µM (active)

Row | SMILES | Potency
47 | O=C(Cc1cn2ccsc2n1)Nc1nc2c(s1)CCCC2 | inactive
48 | CCCN(CCC)CCNC(=O)C1c2ccccc2C(=O)N2CCc3ccccc3C12 (stereo unspecified) | inactive
49 | N=C(N)c1ccc(OCCCCCOc2ccc(C(=N)N)cc2)cc1 | 1 µM (active)
50 | CCOc1ccc(-n2c(N)c(-c3nc4ccccc4n3C)c3nc4ccccc4nc32)cc1 | 3.98 µM (active)
51 | Fc1ccc(C2CC(c3ccco3)=NN2c2ccccc2)cc1 (stereo unspecified) | inactive
52 | COc1cccc(-c2ccc3ncnc(NCc4cccs4)c3c2)c1 | 11.2 µM (active)
53 | CCCCCNc1nc2sc3c(c2c(=O)n1-c1cccc(Cl)c1)CCN(C)C3 | 7.08 µM (active)
54 | Cc1cccc(N2CCN(C3=NC(=O)C(Cc4ccccc4)S3)CC2)c1 (stereo unspecified) | 1.78 µM (active)
55 | Cc1ccc[n+](CC(=O)Nc2ccc(C)c(C)c2)c1 | 14.1 µM (active)
56 | CC#CC#Cc1cccc(=O)o1 | 8.91 µM (active)
57 | CC(C)Cc1csc(NC(=O)C(C)C)c1C(=O)O | inactive
58 | Fc1ccc(CNc2ccc(N3CCN(Cc4ccccc4)CC3)cc2)cc1 | 12.6 µM (active)
59 | Cc1cccc(N(Cc2ccccc2)C(=O)CSC(C)C(=O)Nc2cc(C)on2)c1 (stereo unspecified) | 11.2 µM (active)
60 | O=C(c1ccsc1)N1CCCC(N2CCN(c3cccc(C(F)(F)F)c3)CC2)C1 (stereo unspecified) | 14.1 µM (active)
61 | CCCc1ccc(C(=O)NC(=O)c2ccccc2O)cc1 | 0.501 µM (active)
62 | O=C(c1ccc(Br)o1)N1CCN(c2ccc3nnc(-c4ccccc4)n3n2)CC1 | 12.6 µM (active)
63 | CCCN1C2=C(C(=O)CCC2)C(c2ccc(O)c(Br)c2)C2=C1CCCC2=O | 12.6 µM (active)
64 | Cc1cccc(N/N=C(\C(N)=O)C2=NC(C)(C)Cc3ccccc32)c1 | 4.47 µM (active)
65 | Cn1c(CCN2CCCC2)nc2cc(NS(=O)(=O)c3ccc(Cl)cc3)ccc21 | 11.2 µM (active)
66 | CSC1=NC(C)(C)C=C(/C=C/c2ccc(Cl)cc2Cl)N1 | 1.78 µM (active)
67 | Cc1cc2nsnc2c(S(=O)(=O)N2CCN(C)CC2)c1C | inactive
68 | NNc1nc(-c2ccccc2Cl)c2cc(Br)ccc2n1 | 11.2 µM (active)
69 | CC(C)C[C@H](NC(=O)c1[nH]cnc1C(=O)N[C@@H](C)C(=O)OC(C)(C)C)C(=O)OC(C)(C)C | 7.08 µM (active)

Row | SMILES | Potency
70 | O=C(c1cccc(Cl)c1)c1nn(-c2ccccc2)c(=O)cc1C(F)(F)F | 12.6 µM (active)
71 | O=C(CCl)Nc1ccc2c(c1)OCO2 | 2.24 µM (active)
72 | CCCc1c(C)c2cccc(C)c2[nH]c1=O | inactive
73 | Cc1c(C)n2c(SCC(=O)Nc3ccc4c(c3)OCCO4)nnc2[nH]c1=O | 4.47 µM (active)
74 | Cc1cc(C)c2[nH]c(C(=O)N3CCC(n4nccc4NC(=O)C4CC4)CC3)c(C)c2c1 | 12.6 µM (active)
75 | O=C(/C=C/c1ccc(Cl)c(Cl)c1)NCCCn1ccnc1 | 15.8 µM (active)
76 | O=Cc1s/c(=N\S(=O)(=O)c2ccccc2)n(CCCCl)c1Cl | inactive
77 | CC(=O)O[C@H]1C(=O)[C@@]2(C)[C@H]([C@H](OC(=O)c3ccccc3)[C@]3(O)C[C@H](OC(=O)[C@H](O)[C@@H](NC(=O)c4ccccc4)c4ccccc4)C(C)=C1C3(C)C)[C@]1(OC(C)=O)CO[C@@H]1C[C@@H]2O | 0.501 µM (active)
78 | Cc1onc(-c2ccccc2Cl)c1C(=O)N1CCC(Cc2ccccc2)CC1 | 15.8 µM (active)
79 | COc1ccc(C(C)(C)C)cc1NC(=O)c1[nH]c(C)c(C(C)=O)c1C | 7.94 µM (active)
80 | CC1=NNC(=O)/C1=C\c1cn(-c2ccccc2)nc1-c1cccs1 | 8.91 µM (active)
81 | O=c1cc(CSc2nc(NCc3ccccc3)c3ccccc3n2)nc2ccc(Cl)cn12 | 5.01 µM (active)
82 | Clc1ccc(-c2c[n+](Cc3ccc(Br)cc3)c3n2CCCCC3)cc1 | 0.199 µM (active)
83 | Cc1sc2nc[nH]c(=O)c2c1-c1ccc(Cl)cc1 | inactive
84 | COc1cnc(-c2ccccn2)nc1N(C)c1ccccc1 | 3.55 µM (active)
85 | Cc1[nH]c(C)c(C(=O)/C=C/c2ccc([N+](=O)[O-])cc2)c1C | 12.6 µM (active)
86 | COc1ccc(CNC(=O)c2cc(S(=O)(=O)N3CCOCC3)cn2C)cc1 | inactive
87 | CCc1ccccc1Nc1nc(N)nc(COC(=O)CCNS(=O)(=O)c2ccccc2)n1 | 12.6 µM (active)
88 | Cc1nc(-c2ccccn2)sc1C(=O)Nc1ccc(Cl)c(Cl)c1 | inactive
89 | COc1ccc(C)cc1NC(=O)C(Sc1nnc(Nc2cc(C)ccc2OC)s1)c1ccccc1 (stereo unspecified) | 14.1 µM (active)
90 | CN(C)c1ccc(CNc2ncnc3sccc23)cc1 | inactive
91 | O=C(Nc1ccc(N2CCOCC2)c(Cl)c1)c1cc2ccccc2o1 | 2.51 µM (active)
